Reference: PubChem BioAssay (EPA / NIEHS)
Inconclusive results are not listed. The source made the active and inactive calls. The calls were made as follows, unless noted: active = hit-call score of the fitted dose curve at least 0.9, where 1 is the maximum; inconclusive = response in the unintended direction; inactive = score below 0.9.

Legend:
[1] = target: Retinoic acid receptor RXR-alpha (Homo sapiens) (UniProt P19793); experiment: ATG_RXRa_TRANS: Attagene TRANS-FACTORIAL HepG2 Assay for human Retinoid X Receptor alpha (RXRa) (AID 2283012)
How it was run: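 Transient transfection of human HepG2 with multiple GAL4-UAS reporter constructs; 24 h compound exposure; total RNA isolated, reverse-transcribed, PCR-amplified, 6-FAM labelled, HpaI-cut, resolved by capillary electrophoresis. Positive-direction fit versus DMSO.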

[2] = target: human Retinoid X Receptor beta (RXRb), RXRB (gene 6257) (UniProt P28702); experiment: ATG_RXRb_TRANS: Attagene TRANS-FACTORIAL HepG2 Assay for human Retinoid X Receptor beta (RXRb) (AID 2283013)
How it was run: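 Transfect HepG2 with GAL4-UAS multi-reporter constructs (chimeric NR-Gal4, TRANS format); dose compound 24 h; isolate RNA, RT-PCR, FAM primer extension, HpaI digest; quantify by capillary electrophoresis; positive direction vs DMSO.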

[3] = target: human Thyroid Receptor alpha (THRa1), THRA (gene 7067) (UniProt P10827); experiment: ATG_THRa1_TRANS: Attagene TRANS-FACTORIAL HepG2 Assay for human Thyroid Receptor alpha (THRa1) (AID 2283014)
How it was run: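 HepG2 cells transiently transfected with chimeric NR-Gal4 and GAL4-UAS reporter units, dosed 24 h. Reporter mRNA quantified by RT-PCR, fluorescent labeling, HpaI digestion and capillary electrophoresis; gain-of-signal fit versus DMSO.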

[4] = target: human Vitamin D Receptor (VDR), VDR (gene 7421) (UniProt P11473); experiment: ATG_VDR_TRANS: Attagene TRANS-FACTORIAL HepG2 Assay for human Vitamin D Receptor (VDR) (AID 2283022)
How it was run: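 HepG2 cells were transiently transfected with GAL4-UAS reporter units and a chimeric VDR-Gal4 construct, then dosed for 24 hours. Reporter mRNA was quantified by RT-PCR, fluorescent labeling, HpaI digestion and capillary electrophoresis; gain of signal analysed vs DMSO.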

[5] = read-out: E-selectin (Homo sapiens) (UniProt P16581); experiment: BSK_3C_Eselectin: BioMAP Diversity Plus: 3C Assay for Eselectin Biomarker Activity (AID 2283015; active = hit-call score of the fitted dose curve at least 0.9, where 1 is the maximum; inactive = score below 0.9;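 also: cell surface E-selectin protein quantified by ELISA 24 h after dosing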); details: primary human endothelial cells (HUVEC); actives raise or lower the signal
How it was run: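 Primary human umbilical vein endothelial cells (3C system), read 24 h after compound addition; E-selectin measured by ELISA. Bidirectional curve fitting against DMSO baseline; cytotoxicity by parallel SRB total-protein staining.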

[6] = read-out: Interleukin-1 alpha (IL1a), IL1A (gene 3552); experiment: BSK_BE3C_IL1a: BioMAP Diversity Plus: BE3C Assay for Interleukin-1 alpha (IL1a) Biomarker Activity (AID 2283016; active = hit-call score of the fitted dose curve at least 0.9, where 1 is the maximum; inactive = score below 0.9); details: primary human bronchial epithelial cells; actives raise or lower the signal
How it was run: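 BE3C primary human bronchial epithelium; cpd 24 h; IL-1a by ELISA; bidirectional fit vs DMSO; parallel SRB (0.1% SRB, 10% TCA fix, 560 nm) for cytotoxicity.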

[7] = read-out: Monocyte Chemoattractant Protein-1 (MCP1), CCL2 (gene 6347); experiment: BSK_3C_MCP1: BioMAP Diversity Plus: 3C Assay for Monocyte Chemoattractant Protein-1 (MCP1) Biomarker Activity (AID 2283017; active = hit-call score of the fitted dose curve at least 0.9, where 1 is the maximum; inactive = score below 0.9); details: primary human endothelial cells (HUVEC); actives raise or lower the signal
How it was run: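 Human umbilical vein endothelial cells (3C system) exposed to chemicals for 24 h; MCP-1 quantified by ELISA against the DMSO baseline with bidirectional fitting, and parallel SRB staining used to assess cytotoxicity.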

[8] = read-out: Monocyte Chemoattractant Protein-1 (MCP1), CCL2 (gene 6347); experiment: BSK_4H_MCP1: BioMAP Diversity Plus: 4H Assay for Monocyte Chemoattractant Protein-1 (MCP1) Biomarker Activity (AID 2283018; active = hit-call score of the fitted dose curve at least 0.9, where 1 is the maximum; inactive = score below 0.9); details: primary human endothelial cells (HUVEC); actives raise or lower the signal
How it was run: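 ELISA read-out of MCP-1 from human vascular endothelial primary cells taken at 24 hours after compound exposure. Activity was fitted in both directions relative to DMSO, which served as negative control.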

[9] = read-out: Human Leukocyte Antigen - DR isotype (HLADR), HLA-DRA (gene 3122); experiment: BSK_3C_HLADR: BioMAP Diversity Plus: 3C Assay for Human Leukocyte Antigen - DR isotype (HLADR) Biomarker Activity (AID 2283019; active = hit-call score of the fitted dose curve at least 0.9, where 1 is the maximum; inactive = score below 0.9;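 also: ELISA of cell-surface HLA-DR on HUVEC 24 h after dosing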); details: primary human endothelial cells (HUVEC); actives raise or lower the signal
How it was run: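 HUVEC monoculture, HLA-DR measured by ELISA 24 h after chemical dosing. Fitted bidirectionally against DMSO baseline; parallel SRB staining assessed cytotoxicity, with 3C proliferation read by SRB at 48 h.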

[10] = read-out: Interleukin-8 (IL8), CXCL8 (gene 3576); experiment: BSK_3C_IL8: BioMAP Diversity Plus: 3C Assay for Interleukin-8 (IL8) Biomarker Activity (AID 2283020; active = hit-call score of the fitted dose curve at least 0.9, where 1 is the maximum; inactive = score below 0.9); details: primary human endothelial cells (HUVEC); actives raise or lower the signal
How it was run: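 ELISA read-out of IL-8 from human umbilical vein endothelium, measured 24 h after chemical dosing. Activity is expressed relative to DMSO negative control, with both increases and decreases fitted.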

[11] = read-out: Matrix Metallopeptidase 1 (MMP1), MMP1 (gene 4312); experiment: BSK_BE3C_MMP1: BioMAP Diversity Plus: BE3C Assay for Matrix Metallopeptidase 1 (MMP1) Biomarker Activity (AID 2283024; active = hit-call score of the fitted dose curve at least 0.9, where 1 is the maximum; inactive = score below 0.9); details: primary human bronchial epithelial cells; actives raise or lower the signal
How it was run: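 Human bronchial epithelial cells (BE3C system) exposed to compound for 24 h; MMP1 then quantified by ELISA. Activity was fitted in both directions relative to DMSO.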

[12] = BSK_3C_Vis: BioMAP Diversity Plus: 3C Assay for Morphology Visualization (AID 2283025; active = hit-call score of the fitted dose curve at least 0.9, where 1 is the maximum; inactive = score below 0.9;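 also: fitted both ways so gain or loss versus DMSO counts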); details: primary human endothelial cells (HUVEC)
How it was run: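 Chemicals were added to primary human umbilical vein endothelium, cells were incubated 24 h, and morphology was then visualized by light microscopy. Gain or loss of signal was fitted bidirectionally relative to DMSO.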

[13] = read-out: Pselectin, SELP (gene 6403); experiment: BSK_4H_Pselectin: BioMAP Diversity Plus: 4H Assay for Pselectin Biomarker Activity (AID 2283026; active = hit-call score of the fitted dose curve at least 0.9, where 1 is the maximum; inactive = score below 0.9); details: primary human endothelial cells (HUVEC); actives raise or lower the signal
How it was run: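 ELISA read-out of P-selectin on human umbilical vein endothelium after 24 h of dosing. Values derive from bidirectional fitting relative to DMSO. Parallel SRB protein staining flagged overt cytotoxicity.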

[14] = BSK_4H_SRB: Viability Assessment in the BioMAP Diversity Plus: 4H Assay (AID 2283027; active = hit-call score of the fitted dose curve at least 0.9, where 1 is the maximum; inactive = score below 0.9;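 also: cells exposed to compound for 24 h before staining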); details: primary human endothelial cells (HUVEC)
How it was run: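 Human umbilical vein endothelial cells, 24 h after chemical dosing; total protein measured by 0.1% sulforhodamine B staining after 10% TCA fixation, read at 560 nm. Bidirectional fitting against DMSO.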

[15] = BSK_BE3C_SRB: Viability Assessment in the BioMAP Diversity Plus: BE3C Assay (AID 2283028; active = hit-call score of the fitted dose curve at least 0.9, where 1 is the maximum; inactive = score below 0.9); details: primary human bronchial epithelial cells
How it was run: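 Human bronchial epithelial primary cells in confluent culture, 24 h after chemical dosing; total protein by 0.1% SRB staining after 10% TCA fixation, read at 560 nm. Bidirectional fitting versus DMSO baseline.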

[16] = read-out: Thrombomodulin, THBD (gene 7056); experiment: BSK_3C_Thrombomodulin: BioMAP Diversity Plus: 3C Assay for Thrombomodulin Biomarker Activity (AID 2283029; active = hit-call score of the fitted dose curve at least 0.9, where 1 is the maximum; inactive = score below 0.9); details: primary human endothelial cells (HUVEC); actives raise or lower the signal
How it was run: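 Read-out is ELISA of thrombomodulin on human umbilical vein endothelium 24 h after chemical dosing. Gain or loss of signal is scored relative to DMSO. Overt cytotoxicity is checked in parallel cultures by sulforhodamine B staining.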

[17] = read-out: Urokinase-type plasminogen activator receptor (uPAR), PLAUR (gene 5329); experiment: BSK_4H_uPAR: BioMAP Diversity Plus: 4H Assay for Urokinase-type plasminogen activator receptor (uPAR) Biomarker Activity (AID 2283030; active = hit-call score of the fitted dose curve at least 0.9, where 1 is the maximum; inactive = score below 0.9); details: primary human endothelial cells (HUVEC); actives raise or lower the signal
How it was run: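 Human umbilical vein endothelial cells in the 4H system, 24 h after chemical dosing. Cell-surface uPAR measured by ELISA, fitted in both directions versus DMSO; cytotoxicity checked by SRB total protein in parallel cultures.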

Sequence of Retinoic acid receptor RXR-alpha (Homo sapiens) (P19793 whole entry, looked up, the tested form may be a part): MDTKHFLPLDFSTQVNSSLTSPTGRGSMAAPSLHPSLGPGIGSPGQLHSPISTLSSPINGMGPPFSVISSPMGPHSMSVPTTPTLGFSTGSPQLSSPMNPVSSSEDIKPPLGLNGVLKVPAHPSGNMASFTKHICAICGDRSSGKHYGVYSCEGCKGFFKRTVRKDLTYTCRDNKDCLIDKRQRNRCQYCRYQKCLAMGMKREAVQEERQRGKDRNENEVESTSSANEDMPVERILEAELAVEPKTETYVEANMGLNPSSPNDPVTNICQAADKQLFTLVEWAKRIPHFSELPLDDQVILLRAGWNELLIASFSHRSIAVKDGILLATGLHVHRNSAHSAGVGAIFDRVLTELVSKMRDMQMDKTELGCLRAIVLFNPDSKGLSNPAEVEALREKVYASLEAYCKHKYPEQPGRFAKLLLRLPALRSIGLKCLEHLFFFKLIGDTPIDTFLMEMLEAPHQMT
Sequence of human Retinoid X Receptor beta (RXRb), RXRB (gene 6257) (P28702 whole entry, looked up, the tested form may be a part): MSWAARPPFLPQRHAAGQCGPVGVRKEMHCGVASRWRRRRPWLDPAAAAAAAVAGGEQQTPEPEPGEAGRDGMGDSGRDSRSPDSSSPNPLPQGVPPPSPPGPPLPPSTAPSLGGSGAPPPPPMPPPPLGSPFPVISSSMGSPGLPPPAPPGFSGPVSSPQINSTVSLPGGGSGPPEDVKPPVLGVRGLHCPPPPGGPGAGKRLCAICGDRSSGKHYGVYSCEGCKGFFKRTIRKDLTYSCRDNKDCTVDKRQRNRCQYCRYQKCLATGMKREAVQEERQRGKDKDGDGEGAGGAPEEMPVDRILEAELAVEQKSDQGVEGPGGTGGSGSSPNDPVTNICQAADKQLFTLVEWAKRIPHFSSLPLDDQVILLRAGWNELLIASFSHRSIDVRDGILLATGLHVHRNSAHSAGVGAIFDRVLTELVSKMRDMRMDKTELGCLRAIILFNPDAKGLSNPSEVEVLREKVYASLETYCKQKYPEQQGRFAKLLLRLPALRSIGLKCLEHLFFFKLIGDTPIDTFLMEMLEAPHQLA
Sequence of human Thyroid Receptor alpha (THRa1), THRA (gene 7067) (P10827 whole entry, looked up, the tested form may be a part): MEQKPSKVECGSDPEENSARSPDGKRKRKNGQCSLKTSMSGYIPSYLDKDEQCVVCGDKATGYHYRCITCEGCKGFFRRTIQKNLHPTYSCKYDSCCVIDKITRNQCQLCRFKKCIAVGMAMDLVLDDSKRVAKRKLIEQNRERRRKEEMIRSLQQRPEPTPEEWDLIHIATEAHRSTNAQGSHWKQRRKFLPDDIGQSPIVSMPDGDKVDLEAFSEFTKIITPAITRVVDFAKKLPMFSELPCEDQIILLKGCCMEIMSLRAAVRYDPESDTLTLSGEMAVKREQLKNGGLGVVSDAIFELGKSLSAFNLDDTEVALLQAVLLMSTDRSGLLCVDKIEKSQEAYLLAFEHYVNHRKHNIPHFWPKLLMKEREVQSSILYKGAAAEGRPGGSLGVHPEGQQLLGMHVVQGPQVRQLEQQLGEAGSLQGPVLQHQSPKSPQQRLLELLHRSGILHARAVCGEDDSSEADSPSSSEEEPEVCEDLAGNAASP
Sequence of human Vitamin D Receptor (VDR), VDR (gene 7421) (P11473 whole entry, looked up, the tested form may be a part): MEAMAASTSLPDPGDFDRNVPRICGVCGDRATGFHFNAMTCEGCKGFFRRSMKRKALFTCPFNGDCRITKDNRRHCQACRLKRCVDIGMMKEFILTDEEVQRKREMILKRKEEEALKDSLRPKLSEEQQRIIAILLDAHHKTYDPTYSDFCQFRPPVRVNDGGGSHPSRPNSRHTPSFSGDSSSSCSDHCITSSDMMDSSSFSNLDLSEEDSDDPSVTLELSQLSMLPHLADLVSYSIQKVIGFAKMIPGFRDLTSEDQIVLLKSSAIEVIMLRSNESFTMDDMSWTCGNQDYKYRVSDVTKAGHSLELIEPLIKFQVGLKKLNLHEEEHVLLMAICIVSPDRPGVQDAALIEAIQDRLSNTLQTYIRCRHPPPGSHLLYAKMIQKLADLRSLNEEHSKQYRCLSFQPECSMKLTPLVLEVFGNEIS
Sequence of E-selectin (Homo sapiens) (P16581 whole entry, looked up): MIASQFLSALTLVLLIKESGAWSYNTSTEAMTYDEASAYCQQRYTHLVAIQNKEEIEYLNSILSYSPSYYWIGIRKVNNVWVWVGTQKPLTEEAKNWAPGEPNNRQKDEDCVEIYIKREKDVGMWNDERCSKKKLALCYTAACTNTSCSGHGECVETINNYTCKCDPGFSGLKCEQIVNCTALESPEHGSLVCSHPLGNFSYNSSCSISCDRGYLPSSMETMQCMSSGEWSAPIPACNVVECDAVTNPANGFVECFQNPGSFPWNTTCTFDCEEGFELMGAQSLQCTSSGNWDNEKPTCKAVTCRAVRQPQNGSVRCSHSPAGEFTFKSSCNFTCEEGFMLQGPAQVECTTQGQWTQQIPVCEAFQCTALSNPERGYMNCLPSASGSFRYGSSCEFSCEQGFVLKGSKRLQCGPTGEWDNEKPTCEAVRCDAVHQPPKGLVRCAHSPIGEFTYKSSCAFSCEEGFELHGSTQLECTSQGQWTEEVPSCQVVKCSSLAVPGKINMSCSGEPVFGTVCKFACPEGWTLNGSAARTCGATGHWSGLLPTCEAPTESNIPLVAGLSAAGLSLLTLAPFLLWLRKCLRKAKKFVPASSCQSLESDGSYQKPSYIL

COC(C)(C)CC(C)=O
outcome [1]: inactive | outcome [2]: inactive | outcome [3]: inactive

CCC(=O)O[C@@H]1C[C@H]2CC[C@]1(C)C2(C)C
outcome [1]: inactive | outcome [2]: inactive

COc1cc(CCC(C)=O)ccc1O
outcome [1]: inactive

CC(=O)NCCO
outcome [1]: inactive | outcome [2]: inactive

COC(C)(C)CCCC(C)CC=O (configuration not stated)
outcome [1]: inactive

CCCCC(CC)(CO)CO
outcome [1]: inactive | outcome [2]: inactive

CCc1cc(Cc2cc(CC)cc(C(C)(C)C)c2O)c(O)c(C(C)(C)C)c1
outcome [1]: inactive | AC50 [2]: 5.71 µM (active) | outcome [3]: inactive

O=C(O)CCCCCCCCC(=O)O
outcome [1]: inactive | outcome [2]: inactive

O=C1OC(=O)c2c(Cl)c(Cl)c(Cl)c(Cl)c21
outcome [1]: inactive | outcome [2]: inactive | outcome [3]: inactive

CCCCCCOC(=O)CCC
outcome [1]: inactive | outcome [2]: inactive

CC=Cc1ccc(OC)c(OC)c1
outcome [1]: inactive | outcome [2]: inactive | outcome [3]: inactive

Cc1c(OCC(F)(F)F)ccnc1CS(=O)c1nc2ccccc2[nH]1 (configuration not stated)
outcome [1]: inactive

COS(=O)(=O)O
outcome [1]: inactive | outcome [2]: inactive | outcome [3]: inactive

CC(=O)O[C@H]1C[C@@H]2CC[C@@]1(C)C2(C)C
outcome [1]: inactive | outcome [2]: inactive

CCCCC1CCC(O)CC1 (configuration not stated)
outcome [1]: inactive | outcome [2]: inactive | outcome [3]: inactive

CCCCCCCCc1ccc(S(=O)(=O)O)cc1
outcome [1]: inactive | outcome [2]: inactive

NCCNc1cccc2ccccc12
outcome [1]: inactive | outcome [2]: inactive | outcome [3]: inactive

CCCCCCCCCCCC(=O)OC[C@@H](O)[C@H]1OC[C@H](O)[C@H]1O
outcome [1]: inactive | outcome [2]: inactive

COCCc1ccc(OCC(O)CNC(C)C)cc1 (configuration not stated)
outcome [1]: inactive

CCCCCCCCSCCO
outcome [1]: inactive | outcome [2]: inactive

CC(C)C[C@H](NC(=O)OCC1c2ccccc2-c2ccccc21)C(=O)O
outcome [1]: inactive | outcome [2]: inactive | outcome [3]: inactive

CC(C)(C)c1ccc(C(=O)O)cc1
outcome [1]: inactive | outcome [2]: inactive

Clc1ccc(C(c2ccccc2Cl)C(Cl)Cl)cc1 (configuration not stated)
outcome [1]: inactive | AC50 [2]: 9.66 µM (active) | outcome [3]: inactive

CC(C)CCOC(=O)c1ccccc1
outcome [1]: inactive | outcome [2]: inactive | outcome [3]: inactive

CC1=C(Br)C(=O)C(Br)=C/C1=C(/c1ccccc1S(=O)(=O)O)c1cc(Br)c(O)c(Br)c1C
outcome [1]: inactive

c1ccc(CN(Cc2ccccc2)Cc2ccccc2)cc1
outcome [1]: inactive | AC50 [2]: 13.1 µM (active)

Cc1ccc(-c2ccccc2)cc1
outcome [1]: inactive | outcome [2]: inactive

N#Cc1cscn1
outcome [1]: inactive

CC(C)(C)OC(=O)c1ccc(O)cc1
outcome [1]: inactive

C=C1CC[C@H](O)C/C1=C/C=C1\CCC[C@]2(C)[C@@H]([C@H](C)/C=C/[C@H](C)C(C)C)CC[C@@H]12
outcome [1]: inactive

C=CC(=O)OCCCC
outcome [1]: inactive | outcome [2]: inactive | outcome [3]: inactive

CN(C)c1ccncc1
outcome [1]: inactive

CCC(Cl)C(Cl)C(Cl)CC(Cl)C(Cl)C(C)Cl (configuration not stated)
outcome [1]: inactive | AC50 [2]: 16.4 µM (active) | outcome [3]: inactive | outcome [4]: inactive

C1=CC2C3C=CC(C3)C2C1 (configuration not stated)
outcome [1]: inactive | outcome [2]: inactive | outcome [3]: inactive | outcome [5]: inactive | outcome [6]: inactive | outcome [7]: inactive | outcome [8]: inactive | outcome [9]: inactive | outcome [10]: inactive | outcome [4]: inactive | outcome [11]: inactive | outcome [12]: inactive | outcome [13]: inactive | outcome [14]: inactive | outcome [15]: inactive | outcome [16]: inactive | outcome [17]: inactive
